{
  "source": "PubChem BioAssay",
  "note": "A number with no mark means an inactive call. The rule behind the calls is not given here.",
  "data": [
    {"target": "Pantothenate synthetase (Mycobacterium tuberculosis (strain ATCC 25618 / H37Rv)) (UniProt P9WIL5)", "sequence (P9WIL5 whole entry, looked up)": "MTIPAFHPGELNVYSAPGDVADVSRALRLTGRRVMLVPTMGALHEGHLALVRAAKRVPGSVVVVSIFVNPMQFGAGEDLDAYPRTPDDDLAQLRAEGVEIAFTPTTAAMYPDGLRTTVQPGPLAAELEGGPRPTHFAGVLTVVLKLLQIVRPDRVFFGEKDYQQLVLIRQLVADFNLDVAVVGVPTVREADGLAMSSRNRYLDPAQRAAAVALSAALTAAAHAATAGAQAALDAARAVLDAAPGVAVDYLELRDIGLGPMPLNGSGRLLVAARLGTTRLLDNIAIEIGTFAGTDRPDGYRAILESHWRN", "assay": "Coupled enzyme confirmation of inhibitors against recombinant Mtb PanC (AID 375);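 note: 0% = full reaction with vehicle and 100% = no enzyme background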", "details": "coupled enzyme assay; at 10 µM, active compounds read high", "units": {"inhibition": "%"}, "values": [
      {"compound": "COC(=O)C1=C(C)N(c2ccc(C(=O)OC)cc2)C(=O)C1", "inhibition": 0},
      {"compound": "CC(C)[C@H](NC(=O)[C@@H]1CSCN1C(=O)OC(C)(C)C)C(=O)NCC1CCC(C(=O)O)CC1", "note": "(stereo not given in full)", "inhibition": 7},
      {"compound": "Cc1nc2ccccc2c2oc(C(=O)N3CCC(N4CCCCC4)CC3)cc12", "inhibition": 0},
      {"compound": "COCCN1C=C(C(=O)OC)C(c2cc3c(cc2Br)OCO3)C(C(=O)OC)=C1", "inhibition": 0},
      {"compound": "CNC(=O)CN(c1ccc(C(C)C)cc1)S(C)(=O)=O", "inhibition": 0},
      {"compound": "COc1cccc(C(c2nnnn2Cc2ccccc2)N2CCN(C(=O)c3ccco3)CC2)c1OC", "note": "(stereo not given)", "inhibition": 4},
      {"compound": "COc1ccc(/C=N/n2cnnc2SCc2ccc(OC)cc2)cc1", "inhibition": 0},
      {"compound": "CCOc1ccc(N(CC(=O)NCC2CCCO2)S(=O)(=O)c2ccc(OC)c(OC)c2)cc1", "note": "(stereo not given)", "inhibition": 0},
      {"compound": "CSCCC(NC(=O)c1ccco1)C(=O)O", "note": "(stereo not given)", "inhibition": 0},
      {"compound": "N#Cc1c(N)oc(-c2cccs2)c1-c1cccs1", "inhibition": 1},
      {"compound": "Cc1nc(-c2coc3cc(OCC(=O)O)ccc3c2=O)cs1", "inhibition": 0},
      {"compound": "C/C(N)=C(\\C#N)C(=O)NCCc1ccccn1", "inhibition": 0},
      {"compound": "CN1C(C(=O)Nc2ccccn2)=C(O)c2ccccc2S1(=O)=O", "inhibition": 9},
      {"compound": "CCCN1Cc2cccc(C(=O)NC3CCCC3)c2C1=O", "inhibition": 0},
      {"compound": "Cc1cc(C)n2cc(CSCc3ccco3)nc2n1", "inhibition": 2},
      {"compound": "S=C(NCC1CCCO1)n1nnc2ccccc21", "note": "(stereo not given)", "inhibition": 6},
      {"compound": "CCOC(=O)C1CCN(S(=O)(=O)c2cccc(-c3csc(C)n3)c2)CC1", "inhibition": 0},
      {"compound": "CCC(=O)Nc1ccc(Cl)c(NC(=O)C(C)C)c1", "inhibition": 3},
      {"compound": "CC(NC(=O)C1CCCN(S(=O)(=O)c2cccs2)C1)c1ccccc1", "note": "(stereo not given)", "inhibition": 0},
      {"compound": "Cc1nnc(N2C(=O)C(O)=C(C(=O)c3ccco3)C2c2ccc(F)cc2)s1", "note": "(stereo not given)", "inhibition": 0},
      {"compound": "CCCn1nc(NS(=O)(=O)c2ccccc2)c2cc3ccccc3nc21", "inhibition": 1},
      {"compound": "CCCn1cc(C(CC(=O)O)C(=O)O)c2ccccc21", "note": "(stereo not given)", "inhibition": 8},
      {"compound": "Cc1ccc2oc(C(=O)Nc3c(C)n(C)n(-c4ccccc4)c3=O)c(C)c2c1", "inhibition": 0},
      {"compound": "Cc1ccc(-c2cc(C(=O)NCc3ccc4c(c3)OCO4)no2)cc1", "inhibition": 0},
      {"compound": "CCOc1ccc2nc(N3CCC(C(=O)N4CCN(C5CCCCC5)CC4)CC3)sc2c1", "inhibition": 0},
      {"compound": "O=C(CN1C(=O)CCSc2ccccc21)Nc1ccc(F)cc1", "inhibition": 1},
      {"compound": "Cc1c(N(C)C)nc2ccccc2c1N", "inhibition": 0},
      {"compound": "CCC(=O)N1CCc2cc(S(=O)(=O)CCC(=O)Nc3c(C)n(C)n(-c4ccccc4)c3=O)ccc21", "inhibition": 7},
      {"compound": "Cc1cccc(NC(=O)c2cnc3sccn3c2=O)n1", "inhibition": 4},
      {"compound": "COC(=O)Cn1c(=O)c2c(nc3n2CC(C)CN3c2ccc(C)c(C)c2)n(C)c1=O", "note": "(stereo not given)", "inhibition": 4},
      {"compound": "COc1ccccc1-c1cc(C(=O)NCCCn2ccnc2)no1", "inhibition": 0},
      {"compound": "Cc1cccc(CN2CCN(C(c3ccccc3)c3ccc(Cl)cc3)CC2)c1", "note": "(stereo not given)", "inhibition": 11},
      {"compound": "O=C(O)c1cccc(S(=O)(=O)N2CCOCC2)c1", "inhibition": 2},
      {"compound": "O=C(Nc1ccc2snnc2c1)N1CCSCC1", "inhibition": 0},
      {"compound": "COc1ccc(-n2c(SCC#N)nc3ccccc3c2=O)cc1", "inhibition": 1},
      {"compound": "Cc1cc2oc(=O)cc(C)c2c(=O)o1", "inhibition": 4},
      {"compound": "CC(C)C(C(=O)Nc1ccc2c(c1)OCCO2)N1C(=O)c2ccccc2C1=O", "note": "(stereo not given)", "inhibition": 0},
      {"compound": "O=C(CN(Cc1ccc(F)cc1)C(=O)c1ccco1)NCc1ccc(F)cc1", "inhibition": 0},
      {"compound": "COc1ccc(C2CC(=O)C3=C(C2)Nc2ccccc2N(C(=O)C2CC2)C3c2cccnc2)cc1OC", "note": "(stereo not given)", "inhibition": 8},
      {"compound": "COc1ccc(Nc2ncnc3c2cnn3-c2ccccc2)cc1OC", "inhibition": 1}
    ]}
  ]
}
